Experimental data as given in PubChem BioAssay (NCATS).
Results filed as inconclusive are left out. Entries that show only a call come without a potency. The source made the active and inactive calls. Calls come from the whole dose curve. Residues, ends and D or L forms follow the SMILES beside them. *: point of attachment. Cbz = O=C(OCc1ccccc1)*

What follows are compounds tested against Atrial natriuretic peptide receptor 1 (Homo sapiens) (UniProt P16066) (assay: Natriuretic polypeptide receptor (hNpr1) antagonism - Pilot screen (AID 1347049)). Conditions: hNpr1 cells, antagonist mode cGMP read-out; series mostly up to 57.5 µM.
Atrial natriuretic peptide receptor 1 (Homo sapiens), sequence (P16066 whole entry, looked up, the tested form may be a part): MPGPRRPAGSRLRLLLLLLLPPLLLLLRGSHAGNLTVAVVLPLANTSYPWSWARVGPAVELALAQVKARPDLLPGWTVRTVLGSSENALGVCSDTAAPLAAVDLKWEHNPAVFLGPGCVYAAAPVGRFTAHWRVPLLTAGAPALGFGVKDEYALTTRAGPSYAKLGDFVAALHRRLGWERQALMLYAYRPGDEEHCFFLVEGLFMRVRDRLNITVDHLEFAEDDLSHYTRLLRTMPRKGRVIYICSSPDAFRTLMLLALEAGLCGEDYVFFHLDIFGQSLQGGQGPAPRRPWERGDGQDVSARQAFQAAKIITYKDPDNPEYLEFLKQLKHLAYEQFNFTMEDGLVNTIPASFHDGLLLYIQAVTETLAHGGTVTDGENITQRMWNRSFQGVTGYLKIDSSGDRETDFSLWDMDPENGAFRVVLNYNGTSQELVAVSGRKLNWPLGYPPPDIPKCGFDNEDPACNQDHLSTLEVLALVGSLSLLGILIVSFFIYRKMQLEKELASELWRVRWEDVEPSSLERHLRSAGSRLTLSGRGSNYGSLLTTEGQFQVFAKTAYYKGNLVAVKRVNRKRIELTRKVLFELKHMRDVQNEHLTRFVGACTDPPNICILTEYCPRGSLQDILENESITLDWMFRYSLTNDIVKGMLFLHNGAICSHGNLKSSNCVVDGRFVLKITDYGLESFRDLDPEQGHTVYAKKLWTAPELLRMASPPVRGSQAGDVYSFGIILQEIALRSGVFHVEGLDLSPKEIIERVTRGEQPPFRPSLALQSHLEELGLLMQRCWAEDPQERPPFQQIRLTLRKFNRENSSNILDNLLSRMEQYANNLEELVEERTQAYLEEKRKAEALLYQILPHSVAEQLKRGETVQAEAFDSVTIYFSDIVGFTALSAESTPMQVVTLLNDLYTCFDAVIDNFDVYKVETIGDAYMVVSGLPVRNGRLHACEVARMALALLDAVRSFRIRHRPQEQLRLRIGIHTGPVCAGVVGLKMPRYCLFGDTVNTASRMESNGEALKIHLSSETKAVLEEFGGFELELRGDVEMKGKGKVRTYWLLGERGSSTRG
Procedure: In order to identify small molecular compounds that inhibit the hNpr1 receptor we developed a high-throughput assay to measure inhibition of the guanylate cyclase activity of the receptor. cGMP production was measured using a circular permutated Firefly luciferase (FLuc) enzyme functionally linked to the cGMP binding domain of human phosphodiesterase 5 (GloSensor technology pGS-40F, (Fan, F. et al. 2008). The cGMP-sensor was expressed in human embryonic kidney 293 (HEK-293) cells and FLuc activity was measured after stimulation with hNrp agonist peptide. hNrp agonists activates the receptor's associated guanylyl cyclase (GC) domain producing cGMP which then binds to the GloSensor resulting in FLuc activation, the enzymatic activity of which can be measured as bioluminescence with addition of luciferin substrate.
F. Fan, B. F. Binkowski, B. L. Butler, P. F. Stecha, M. K. Lewis, K. V. Wood, Novel genetically encoded biosensors using firefly luciferase. ACS Chem Biol 3, 346-351 (2008).
This assay was initially piloted by testing with a small diversity library of compounds with known pharmacological activity.
PROTOCOL TABLES (as described by Inglese J, Shamu CE and Guy RK. 2007)
SEQUENCE No. (e.g., 1, 2, 3, etc.); […] (e.g., Cells, Incubation, Reagent, etc.); VALUE and DESCRIPTION.
1. Cells. Seed 1500 HEK293 cGMP-sensor cells expressing hNpr1 per well in 4uL into Greiner 1536-well white/solid bottom high base, tissue culture-treated plates.
2. Incubation. Incubate plated cells at 37C in 5% CO2, 95% RH overnight.
3. Reagent. Add 1uL per well GloSensor reagent from Promega (2% final concentration) or CO2 independent media vehicle control to respective columns of Greiner 1536-well plates.
4. Incubation. Incubate plated cells at room temperature for 2 h, protect from light.
5. Compounds. Library compounds and A-71915 control added at 23 nL per well, transferred by Pin Tool.
6. Incubation. Incubate plated cells for 30 min. at room temperature, protect from light.
7. Detector. GloSensor baseline pre-read luminescence measured using CCD-based camera (Viewlux).
8. Compound. Add 1uL of hNppA peptide to 0.1 nM final concentration to stimulate hNpr1 or CO2 independent media as vehicle control.
9. Incubation. Incubate treated cells at room temperature for 20 min., protect from light.
10. Detector. GloSensor post-hNppA luminescence measured using CCD-based camera (Viewlux).
NOTES (numbers refer to Sequence numbers above)
1. HEK293 cells expressing hNpr1 and GIP/pGS-40F grown to 85-95% confluence (48-72 h) in T175 culture flasks (CO2 independent media supplemented with 10% FBS, 1% Pen/Strep antibiotics and 1 ug/mL puromycin). Trypsinize and harvest cells from T175 culture flasks and filter through 40 um cell strainer. Cells counted with Invitrogen Countess (30,000,000 - 50,000,000 cells/flask). Cells diluted to a final concentration of 375 cells/uL in CO2 independent media and a Millipore multidrop used to dispense 1500 cells per well (4uL/well) into 9 x 1536-well Greiner White/Solid bottom, high base tissue-culture treated (TC) plates and one Aurora 1536-well Black/Clear bottom, low base, TC plate (for visual inspection of cell health throughout the duration of the assay).
2. Cells incubated overnight at ambient temperature, 24 h. at 37C in 95% RH incubator protected from light, covered with metal lid with gas-exchange holes.
3. Prepare GloSensor Reagent (Promega): Reconstitute GloSensor luciferase substrate by adding 8.2mL Hepes buffer to 250mg substrate, mix well, protect from light and stored at -80C. Prepare a fresh 12% GloSensor solution in CO2 independent supplemented plating media (see above). Mix well and store at ambient temperature, protected from light. 1uL 12% GloSensor Luciferase Reagent added (2% final concentration) to respective columns of 9 x 1536-well Greiner plate with BioRaptr, 1uL CO2 independent plating media added to respective columns as vehicle control with BioRaptr.
4. […]
In the case of `C=CCN1CCc2cc(O)c(O)cc2C(c2ccccc2)C1` (stereo not given), the Potency is reported as “inactive”. `CNc1ncnc2c1ncn2[C@H]1C[C@H](OP(=O)(O)O)[C@@H](COP(=O)(O)O)O1` was tested, and the Potency was “inactive”. For `O=c1[nH]c(=S)[nH]c(-c2ccccc2)c1Cc1c(O)ccc2ccccc12`, the Potency was “inactive”. `O=c1[nH]c2ccccc2c2ccccc12` was tested, and the Potency was “inactive”. With `CCCCS(=N)(=O)CC[C@H](N)C(=O)O` (stereo not given in full) the Potency was “inactive”. `N[C@@H](Cc1ccc(O)c(I)c1)C(=O)O` was tested, and the Potency was “inactive”. In the case of `N#C/C(=C\c1ccc(O)c(O)c1)C(=O)NCCCNC(=O)/C(C#N)=C/c1ccc(O)c(O)c1`, the Potency is reported as “inactive”. With `COC1(C2=NCCN2)COc2ccccc2O1` (stereo not given) the Potency was “inactive”. In the case of `O=c1cc(-c2ccccc2F)[nH]c2cc3c(cc12)OCO3`, the Potency is reported as “inactive”. With `CC(N)=O` the Potency was “inactive”. `CC(=O)NCCc1c[nH]c2ccc(O)cc12` was tested, and the Potency was “inactive”. `O=c1ccc2c(OCCCCc3ccccc3)c3ccoc3cc2o1` was tested, and the Potency was “inactive”. In the case of `COC(=O)C(N)Cc1ccc(Cl)cc1` (stereo not given), the Potency is reported as “inactive”. With `O=C(O)CCC(=O)N1CCCC1C(=O)O` (stereo not given) the Potency was “inactive”. For `Cn1c(=O)c2[nH]c(-c3ccc(S(=O)(=O)O)cc3)nc2n(C)c1=O`, the Potency was “inactive”. For `CC(C)(C)NCC(O)COc1cccc2[nH]c(=O)[nH]c12` (stereo not given), the Potency was “inactive”. With `CNCCNS(=O)(=O)c1cccc2cnccc12` the Potency was “inactive”. With `Nc1ncnc2c1nc(Br)n2C1OC2COP(=O)(O)O[C@@H]2C1O` (stereo not given in full) the Potency was “inactive”. With `O=[N+]([O-])c1cccc2c(Br)[nH]nc12` the Potency was “inactive”. In the case of `CCCc1c(OCCCOc2ccc(OCC(=O)O)cc2)ccc(C(C)=O)c1O`, the Potency is reported as “inactive”. For `Cc1ccc([N+](=O)[O-])cc1S(=O)(=O)N(C)C`, the Potency was “inactive”. For `COc1ccccc1N1CCN(CCN(C(=O)c2ccc(F)cc2)c2ccccn2)CC1`, the Potency was “inactive”. In the case of `N[C@H](C(=O)O)[C@H]1C[C@@H]1C(=O)O`, the Potency is reported as “inactive”. `N[C@@H](CCC(=O)N[C@H](CSN=O)C(=O)NCC(=O)O)C(=O)O` was tested, and the Potency was “inactive”. For `Cn1c(=O)c2c(nc(/C=C/c3cccc(Cl)c3)n2C)n(C)c1=O`, the Potency was “inactive”. For `Cc1ccccc1/C=C/C1=NCCN1`, the Potency was “inactive”. In the case of `Cn1ccnc1`, the Potency is reported as “inactive”. `O=C(O)c1ccccc1Nc1cccc(OCc2ccc3ccccc3n2)c1` was tested, and the Potency was “inactive”. With `CC(=O)NNC(=O)N1Cc2ccccc2Oc2ccc(Cl)cc21` the Potency was “inactive”. In the case of `CC(=O)SC1CC2=CC(=O)CC[C@]2(C)C2CC[C@@]3(C)C(CC[C@@]34CCC(=O)O4)C12` (stereo not given in full), the Potency is reported as “inactive”. With `CC(N)(C(=O)O)c1ccc(C(=O)O)cc1` (stereo not given) the Potency was “inactive”. With `CCN(CC)CCCCCCCCOC(=O)c1cc(OC)c(OC)c(OC)c1` the Potency was “inactive”. With `C=C(C)C1CC=C(C(=O)O)CC1` (stereo not given) the Potency was “inactive”. For `CC(C)[C@H](NC(=O)OCc1ccccc1)C(=O)N[C@H](C=O)Cc1ccccc1` (Cbz-Val-Phe-aldehyde), the Potency was “inactive”. For `N[C@H](C(=O)O)[C@H](Cc1ccccc1)C(=O)O`, the Potency was “inactive”. With `CCCCCCCCCCCCCCC[C@H](O)[C@H](N)CO` the Potency was “inactive”. `C=C1C[C@@]23CC[C@H]4[C@@](C)(CCC[C@@]4(C)C(=O)OC4OC(CO)C(O)C(O)C4O)[C@@H]2CC[C@]1(OC1OC(CO)C(O)C(O)C1OC1OC(CO)C(O)C(O)C1O)C3` (stereo not given in full) was tested, and the Potency was “inactive”. With `O=C(O)/C=C/c1ccc(O)c(O)c1` the Potency was “inactive”. With `CCN(c1nc(N)c(C(=O)N=C(N)N)nc1Cl)C(C)C` the Potency was “inactive”. For `CN1Cc2sccc2C(c2ccc(O)c(O)c2)C1` (stereo not given), the Potency was “inactive”.
